# PubChem BioAssay AID1159580 (chemical genetic matrix, 2015)
# Values joined by “and” are separate entries in the source; they are usually repeats but may differ in a detail not shown here. Equal values may be shown once. The whole screen tested about 5,500 compounds, of which about 2,000 (36%) were called active. About 18% were inconclusive and are not listed. The list shows a part of the results. Values without a mark were called inactive. Cut-off read from the data, not from the text of the source: active = normalized growth mostly below about 0.91 (no sharp cut-off); inconclusive = no clear call, values can overlap the other calls; inactive = mostly above about 0.92.
# Assay: chemical genetic growth profiling, strain panel (AID 1159580);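 note: tested at 20 µM; growth read once vehicle control cultures reached saturation at 30 °C; 1 = growth at the plate median or of vehicle wells; lower values mean less growth of the strain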
# Conditions: growth OD
smiles,measurement,setting,value
CN(C)CCCN1c2ccccc2CCc2ccc(Cl)cc21,normalized growth,"S. cerevisiae deletion strains, locus YJR066W, strain TOR1, hits give low values",0.923
same,normalized growth,"S. cerevisiae deletion strains, locus YKL009W, strain mrt4, hits give low values",0.971
same,normalized growth,"S. cerevisiae deletion strains, locus YKL068W, hits give low values",0.991
same,normalized growth,"S. cerevisiae deletion strains, locus YKL085W, strain MDH1 (second series), hits give low values",0.994
same,normalized growth,"S. cerevisiae deletion strains, locus YKL085W, strain MDH1, hits give low values",0.994
same,normalized growth,"S. cerevisiae deletion strains, locus YKL160W, strain elf1, hits give low values",0.993
same,normalized growth,"S. cerevisiae deletion strains, locus YKL190W, strain CNB1, hits give low values",0.953
same,normalized growth,"S. cerevisiae deletion strains, locus YKR001C, strain vps1, hits give low values",0.644 (active)
same,normalized growth,"S. cerevisiae deletion strains, locus YKR026C, strain gcn3, hits give low values",1.01
same,normalized growth,"S. cerevisiae deletion strains, locus YKR091W, strain srl3, hits give low values",1
same,normalized growth,"S. cerevisiae deletion strains, locus YLL001W, strain dnm1, hits give low values",1.01
same,normalized growth,"S. cerevisiae deletion strains, locus YLL026W, hits give low values",0.982
same,normalized growth,"S. cerevisiae deletion strains, locus YLL041C, strain sdh2, hits give low values",1
same,normalized growth,"S. cerevisiae deletion strains, locus YLR027C, strain aat2, hits give low values",0.996
same,normalized growth,"S. cerevisiae deletion strains, locus YLR039C, strain RIC1, hits give low values",1.35 [resistant] (active)
same,normalized growth,"S. cerevisiae deletion strains, locus YLR058C, strain SHM2, hits give low values",0.946
same,normalized growth,"S. cerevisiae deletion strains, locus YLR102C, strain apc9, hits give low values",0.995
same,normalized growth,"S. cerevisiae deletion strains, locus YLR113W, strain HOG1, hits give low values",0.983
same,normalized growth,"S. cerevisiae deletion strains, locus YLR221C, strain rsa3, hits give low values",0.999
same,normalized growth,"S. cerevisiae deletion strains, locus YLR258W, strain gsy2, hits give low values",0.961
same,normalized growth,"S. cerevisiae deletion strains, locus YLR262C, strain YPT6 (second series), hits give low values",1.14
same,normalized growth,"S. cerevisiae deletion strains, locus YLR262C, strain YPT6, hits give low values",1.33
same,normalized growth,"S. cerevisiae deletion strains, locus YLR268W, strain sec22, hits give low values",0.961
same,normalized growth,"S. cerevisiae deletion strains, locus YLR320W, strain mms22, hits give low values",1
same,normalized growth,"S. cerevisiae deletion strains, locus YLR330W, strain CHS5, hits give low values",0.996
same,normalized growth,"S. cerevisiae deletion strains, locus YLR342W, strain FKS1 (second series), hits give low values",0.615 (active)
same,normalized growth,"S. cerevisiae deletion strains, locus YLR342W, strain FKS1, hits give low values",0.998
same,normalized growth,"S. cerevisiae deletion strains, locus YLR357W, strain rsc2, hits give low values",0.974
same,normalized growth,"S. cerevisiae deletion strains, locus YLR370C, strain arc18, hits give low values",0.993
same,normalized growth,"S. cerevisiae deletion strains, locus YLR371W, strain rom2, hits give low values",0.984
same,normalized growth,"S. cerevisiae deletion strains, locus YLR384C, strain iki3, hits give low values",1
same,normalized growth,"S. cerevisiae deletion strains, locus YLR418C, strain cdc73, hits give low values",0.64 (active)
same,normalized growth,"S. cerevisiae deletion strains, locus YML016C, strain PPZ1, hits give low values",0.978
same,normalized growth,"S. cerevisiae deletion strains, locus YML032C, strain rad52, hits give low values",0.967
same,normalized growth,"S. cerevisiae deletion strains, locus YML120C, strain ndi1, hits give low values",0.986
same,normalized growth,"S. cerevisiae deletion strains, locus YML124C, strain tub3, hits give low values",0.989
same,normalized growth,"S. cerevisiae deletion strains, locus YMR058W, strain fet3, hits give low values",0.966
same,normalized growth,"S. cerevisiae deletion strains, locus YMR078C, strain ctf18, hits give low values",0.989
same,normalized growth,"S. cerevisiae deletion strains, locus YMR125W, strain sto1, hits give low values",0.962
same,normalized growth,"S. cerevisiae deletion strains, locus YMR129W, hits give low values",1
same,normalized growth,"S. cerevisiae deletion strains, locus YMR205C, strain PFK2, hits give low values",0.979
same,normalized growth,"S. cerevisiae deletion strains, locus YMR223W, strain ubp8, hits give low values",0.934
same,normalized growth,"S. cerevisiae deletion strains, locus YMR231W, strain pep5, hits give low values",0.999
same,normalized growth,"S. cerevisiae deletion strains, locus YMR263W, strain SAP30, hits give low values",0.892 and 1.04
same,normalized growth,"S. cerevisiae deletion strains, locus YMR307W, strain GAS1, hits give low values",0.726
same,normalized growth,"S. cerevisiae deletion strains, locus YNL067W, strain RPL9B, hits give low values",0.924
same,normalized growth,"S. cerevisiae deletion strains, locus YNL071W, strain lat1, hits give low values",1.01
same,normalized growth,"S. cerevisiae deletion strains, locus YNL175C, strain NOP13, hits give low values",1.07
same,normalized growth,"S. cerevisiae deletion strains, locus YNL183C, strain NPR1, hits give low values",0.934
same,normalized growth,"S. cerevisiae deletion strains, locus YNL209W, strain ssb2, hits give low values",0.926 (active)
same,normalized growth,"S. cerevisiae deletion strains, locus YNL224C, strain SQS1, hits give low values",1.04
same,normalized growth,"S. cerevisiae deletion strains, locus YNL233W, strain BNI4, hits give low values",0.877
same,normalized growth,"S. cerevisiae deletion strains, locus YNL248C, strain rpa49, hits give low values",0.983
same,normalized growth,"S. cerevisiae deletion strains, locus YNL250W, strain rad50, hits give low values",0.996
same,normalized growth,"S. cerevisiae deletion strains, locus YNL271C, strain bni1, hits give low values",0.993
same,normalized growth,"S. cerevisiae deletion strains, locus YNL298W, strain CLA4, hits give low values",0.999
same,normalized growth,"S. cerevisiae deletion strains, locus YNL307C, strain MCK1, hits give low values",0.961
same,normalized growth,"S. cerevisiae deletion strains, locus YNL322C, strain KRE1 (second series), hits give low values",1.01
same,normalized growth,"S. cerevisiae deletion strains, locus YNL322C, strain KRE1, hits give low values",0.988 and 0.981
same,normalized growth,"S. cerevisiae deletion strains, locus YNR049C, strain mso1, hits give low values",1.01
same,normalized growth,"S. cerevisiae deletion strains, locus YNR052C, strain pop2, hits give low values",0.935
same,normalized growth,"S. cerevisiae deletion strains, locus YOL006C, strain TOP1, hits give low values",0.311 (active)
same,normalized growth,"S. cerevisiae deletion strains, locus YOL012C, strain htz1",1.42
same,normalized growth,"S. cerevisiae deletion strains, locus YOL147C, strain pex11, hits give low values",0.989
same,normalized growth,"S. cerevisiae deletion strains, locus YOR001W, strain rrp6, hits give low values",0.982
same,normalized growth,"S. cerevisiae deletion strains, locus YOR061W, strain CKA2, hits give low values",0.847 (active)
same,normalized growth,"S. cerevisiae deletion strains, locus YOR069W, strain VPS5, hits give low values",0.984
same,normalized growth,"S. cerevisiae deletion strains, locus YOR070C, strain gyp1, hits give low values",0.99
same,normalized growth,"S. cerevisiae deletion strains, locus YOR080W, strain dia2, hits give low values",1
same,normalized growth,"S. cerevisiae deletion strains, locus YOR083W, strain WHI5 (second series), hits give low values",1.1
same,normalized growth,"S. cerevisiae deletion strains, locus YOR083W, strain WHI5, hits give low values",0.985
same,normalized growth,"S. cerevisiae deletion strains, locus YOR106W, strain vam3, hits give low values",0.846 (active)
same,normalized growth,"S. cerevisiae deletion strains, locus YOR136W, strain idh2, hits give low values",1.01
same,normalized growth,"S. cerevisiae deletion strains, locus YOR144C, strain elg1, hits give low values",0.991
same,normalized growth,"S. cerevisiae deletion strains, locus YOR184W, strain ser1, hits give low values",0.96
same,normalized growth,"S. cerevisiae deletion strains, locus YOR231W, strain MKK1, hits give low values",0.999
same,normalized growth,"S. cerevisiae deletion strains, locus YOR265W, strain rbl2, hits give low values",1
same,normalized growth,"S. cerevisiae deletion strains, locus YOR270C, strain vph1, hits give low values",0.567 (active)
same,normalized growth,"S. cerevisiae deletion strains, locus YOR290C, strain snf2, hits give low values",0.903
same,normalized growth,"S. cerevisiae deletion strains, locus YOR316C, strain cot1, hits give low values",0.977
same,normalized growth,"S. cerevisiae deletion strains, locus YPL051W, strain arl3, hits give low values",0.989
same,normalized growth,"S. cerevisiae deletion strains, locus YPL078C, strain atp4, hits give low values",0.987
same,normalized growth,"S. cerevisiae deletion strains, locus YPL106C, strain sse1, hits give low values",1.02
same,normalized growth,"S. cerevisiae deletion strains, locus YPL240C, strain hsp82, hits give low values",0.99
same,normalized growth,"S. cerevisiae deletion strains, locus YPL241C, strain CIN2, hits give low values",0.986 and 0.999
same,normalized growth,"S. cerevisiae deletion strains, locus YPL256C, strain CLN2, hits give low values",1.02
same,normalized growth,"S. cerevisiae deletion strains, locus YPR119W, strain clb2, hits give low values",0.993
same,normalized growth,"S. cerevisiae deletion strains, locus YPR141C, strain kar3, hits give low values",0.99
same,normalized growth,"S. cerevisiae deletion strains, locus YPR163C, strain tif3, hits give low values",0.728 (active)
same,normalized growth,"S. cerevisiae deletion strains, locus YPR167C, strain met16, hits give low values",0.986
same,normalized growth,"S. cerevisiae deletion strains, strain wtn01, hits give low values",0.928
same,normalized growth,"S. cerevisiae strains, strain wild type, hits give low values",0.902
